Source: the supplement of paper PMC12669032
Unmarked numbers belong to inactive results.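 Rule for the calls: active = AUC reduced over 20% with Padj below 0.05 in at least 2 of 3 replicates; inactive = otherwise.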

Legend:
Roseburia intestinalis = assay: growth AUC relative to DMSO control (median of replicates) (fraction); higher = more growth (less inhibition), active = hit call of the paper; details: 20 µM; 24 h
Procedure, shortened: (§1)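 In round-bottom 96-well plates sealed with pierced gas-permeable seals, gut bacterial monocultures in mGAM were grown anaerobically at 37 °C from OD600 0.05 with 20 µM compound (1% DMSO). OD600 readings were taken hourly for 24 h, and the minimum OD was set to 0. Area under the growth curve was then normalised to the plate median of solvent-only wells, or to row and column medians on the industrial chemical plate. The value given is the median of three biological replicates grown on separate days.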

Streptococcus salivarius = assay: as above; details: 20 µM; 24 h
Procedure, shortened: as §1

| SMILES | growth AUC (Roseburia intestinalis) | growth AUC (Streptococcus salivarius) |
| --- | --- | --- |
| Cc1cc(Cl)ccc1OCC(=O)O.O.[Na] | 1.02 | 0.986 |
| C1CCC(NC2CCCCC2)CC1.O=NO | 1 | 0.986 |
| CC(C)N(C(=O)SCC(Cl)=C(Cl)Cl)C(C)C | 1.01 | 0.996 |
| CCOP(=S)(OCC)Oc1nc(Cl)c(Cl)cc1Cl | 1.01 | 1.06 |
| CNC(=O)ON=C(CS(C)=O)C(C)(C)C (configuration not stated) | 0.974 | 0.989 |
| CCOP(=S)(OCC)SCSc1ccc(Cl)cc1 | 0.939 | 1.03 |
| CCOC(=O)c1cn2nc(OP(=S)(OCC)OCC)cc2nc1C | 0.981 | 0.981 |
| COC(=O)c1cc(Oc2ccc(Cl)cc2Cl)ccc1[N+](=O)[O-] | 0.891 | 1.02 |
| O=[N+]([O-])c1cc(C(F)(F)F)c(Cl)c([N+](=O)[O-])c1Nc1ncc(C(F)(F)F)cc1Cl | 0.989 | 0.822 |
| c1ccc2c(c1)cc1ccc3cccc4ccc2c1c34 | 1.13 | 1.06 |
| CCOP(=S)(OCC)Oc1ccc([N+](=O)[O-])cc1 | 1.01 | 0.93 |
| Cc1cc(Cl)ccc1N=CN(C)C | 1.02 | 0.998 |
| CCCCCCCCn1sccc1=O | 0.449 (active) | 0.815 |
| CCCCOC(=O)c1ccccc1C(=O)OCCCC | 0.953 | 1.02 |
| Cc1cc(C(C#N)c2ccc(Cl)cc2)c(Cl)cc1NC(=O)c1cc(I)cc(I)c1O (configuration not stated) | 0.15 (active) | 0.0175 (active) |
| Cc1ccc2nc3sc(=O)sc3nc2c1 | 0.892 | 0.983 |
| COP(=O)(OC)O/C(=C/Br)c1ccc(Cl)cc1Cl | 1.02 | 1 |
| Nc1cc(Cl)cc(C(=O)O)c1Cl | 1.04 | 1.02 |
| O=C1C(Cl)=C(Cl)C(=O)C(Cl)=C1Cl | 0.995 | 1.01 |
| CNc1cnn(-c2cccc(C(F)(F)F)c2)c(=O)c1Cl | 1.03 | 0.976 |
| CCCCN(CCCC)SN(C)C(=O)Oc1cccc2c1OC(C)(C)C2 | 0.942 | 1 |

| SMILES | growth AUC (Roseburia intestinalis) | growth AUC (Streptococcus salivarius) |
| --- | --- | --- |
| ClC1=C(Cl)C2(Cl)[C@H]3[C@H]4O[C@H]4[C@H](Cl)[C@H]3C1(Cl)C2(Cl)Cl (single isomer, unassigned; isomer a) | 0.954 | 0.976 |
| O=S(=O)(Oc1ccc(Cl)cc1)c1ccc(Cl)cc1 | 0.948 | 0.983 |
| CN=C=S | 0.997 | 0.994 |
| COP(=S)(OC)SCC(=O)N(c1ccc(Cl)cc1)C(C)C | 1.03 | 0.992 |
| CCC(C)c1ccccc1OC(=O)NC (configuration not stated) | 0.963 | 1.04 |
| COC(=O)C(C)(Cl)Cl | 1.12 | 0.979 |
| Cc1ccccc1C(=O)Nc1cccc(OC(C)C)c1 | 1.01 | 0.988 |
| COc1nn(CSP(=S)(OC)OC)c(=O)s1 | 1.06 | 0.985 |
| COc1cnc(OC)n2nc(NS(=O)(=O)c3c(OCC(F)F)cccc3C(F)(F)F)nc12 | 1.01 | 0.959 |
| CCCCC(C#N)(Cn1cncn1)c1ccc(Cl)cc1 (configuration not stated) | 0.94 | 0.993 |
| ClC1=C(Cl)C2(Cl)C3C(Cl)C=CC3C1(Cl)C2(Cl)Cl (configuration not stated) | 0.918 | 0.928 |
| CCCOc1nn(C(=O)[N-]S(=O)(=O)c2ccccc2C(=O)OC)c(=O)n1C.[Na+] | 0.992 | 0.981 |
| CN(C(=O)COc1nc2ccccc2s1)c1ccccc1 | 1.08 | 1 |
| O=[N+]([O-])/N=C1\NCCN1Cc1ccc(Cl)nc1 | 0.955 | 0.97 |
| COP(=O)(OC)OC=C(Cl)Cl | 0.985 | 1.03 |
| CSc1nc(N=[N+]=[N-])nc(NC(C)C)n1 | 1.1 | 1.07 |
| C=CC(N)=O | 1.01 | 1.01 |
| CNC(=O)Oc1cc(C)c(S(C)(=O)=O)c(C)c1 | 0.967 | 0.945 |
| CNC(=S)S | 1.1 | 0.997 |
| COc1cc(OC)nc(NC(=O)NS(=O)(=O)c2cc(NC=O)ccc2C(=O)N(C)C)n1 | 1.04 | 1.03 |
| CCOP(=S)(OCC)SCS(=O)(=O)CC | 0.947 | 1.01 |

| SMILES | growth AUC (Roseburia intestinalis) | growth AUC (Streptococcus salivarius) |
| --- | --- | --- |
| CC(C)C1(C)N=C(c2ncccc2C(=O)O)NC1=O (configuration not stated) | 0.97 | 0.931 |
| COc1ccc(/C(=C/C(=O)N2CCOCC2)c2ccc(F)cc2)cc1OC | 0.975 | 1.04 |
| CC1(C)C(C(=O)OC(C#N)c2cccc(Oc3ccccc3)c2)C1(C)C (configuration not stated) | 0.929 | 0.957 |
| CNc1nc(C)c(C)c(OC(=O)N(C)C)n1 | 0.951 | 1.03 |
| Clc1ccccc1Cl | 0.968 | 1.07 |
| CCNP(=S)(OC)O/C(C)=C/C(=O)OC(C)C (configuration not stated) | 1.05 | 0.99 |
| CCOC(=O)CCN(Cc1ccccc1)SN(C)C(=O)O/N=C(/C)SC | 0.987 | 0.976 |
| Cc1ccc(NC(=O)c2snnc2C)cc1Cl | 0.925 | 0.962 |
| CCCSP(=O)(OCC)Oc1ccc(Br)cc1Cl (configuration not stated) | 1.01 | 1.01 |
| CCC(C)(c1ccc(O)cc1)c1ccc(O)cc1 | 0.947 | 0.96 |
| CN(C)C(CSS(=O)(=O)[O-])CSS(=O)(=O)O.[Na+] | 1.06 | 0.979 |
| COc1nc(NC(C)C)nc(NC(C)C)n1 | 0.963 | 1.05 |
| Cc1cc(C)c(C2=C(OC(=O)CC(C)(C)C)C3(CCCC3)OC2=O)c(C)c1 | 0.989 | 0.991 |
| COCC(C)N(C(=O)CCl)c1c(C)csc1C (configuration not stated) | 0.988 | 0.868 |
| Nc1ccc(Cl)cc1Cl | 1.02 | 1.03 |
| CN(C)C(CSS(=O)(=O)[O-])CSS(=O)(=O)[O-].[Na+].[Na+] | 1.24 | 0.961 |
| CCOc1cc(OP(=S)(OC)OC)nc(CC)n1 | 0.98 | 0.983 |
| Oc1c(Cl)c(Cl)cc(Cl)c1Cl | 0.978 | 0.869 |
| CCOC(=O)CC(SP(=S)(OC)OC)C(=O)OCC (configuration not stated) | 0.99 | 0.939 |
| O=C1C[C@@H]2OCC=C3CN4CC[C@]56c7ccccc7N1[C@H]5[C@H]2[C@H]3C[C@H]46 | 0.998 | 0.968 |
| Clc1cc(Cl)c(Cl)c(Cl)c1 | 0.91 | 0.968 |

| SMILES | growth AUC (Roseburia intestinalis) | growth AUC (Streptococcus salivarius) |
| --- | --- | --- |
| O=[N+]([O-])C(Br)(CO)CO | 0.964 | 0.967 |
| COP1(=S)OCc2ccccc2O1 (configuration not stated) | 0.943 | 1.01 |
| CC(C)C(C(=O)OC(C#N)c1cccc(Oc2ccccc2)c1)c1ccc(OC(F)F)cc1 (configuration not stated) | 0.977 | 0.993 |
| Oc1ccc(Cl)cc1 | 0.972 | 0.984 |
| CC(C)N1C(=O)c2ccccc2NS1(=O)=O | 1 | 0.978 |
| Clc1ccc(C(c2ccc(Cl)cc2)C(Cl)(Cl)Cl)cc1 | 0.941 | 0.897 |
| Oc1ccc(Cc2ccc(O)cc2)cc1 | 0.999 | 0.966 |
| COP(=O)(OC)OC(Br)C(Cl)(Cl)Br (configuration not stated) | 1.01 | 0.956 |
| CNC(=O)/C(=N/OC)c1ccccc1Oc1ccccc1 | 1.04 | 0.989 |
| c1cc2ccc3cccc4ccc(c1)c2c34 | 0.977 | 0.927 |
| CCOP(=S)(OCC)SCCS(=O)CC (configuration not stated) | 0.965 | 0.973 |
| CCSCCSP(=S)(OC)OC | 1.03 | 1.02 |
| COC(=O)C(C)N(C(=O)c1ccco1)c1c(C)cccc1C (configuration not stated) | 0.97 | 0.942 |
| CC(C)=CC1C(C(=O)OC(C#N)c2cccc(Oc3ccccc3)c2)C1(C)C (mixture of isomers) | 0.893 | 0.988 |
| O=C(O)C1(O)c2ccccc2-c2ccc(Cl)cc21 (configuration not stated) | 0.991 | 0.982 |
| COC(=O)NS(=O)(=O)c1ccc(N)cc1 | 0.929 | 0.893 |
| Nc1cc(Cl)cc(Cl)c1 | 1.07 | 1.01 |
| Oc1c(Cl)ccc(Cl)c1Cl | 0.951 | 0.964 |
